The results in this text go back to PubChem BioAssay (NCI).

Among the test systems are DU-145 prostate; K-562 leukemia; MALME-3M melanoma; MDA-MB-231 breast; RXF 393 renal; SF-268 CNS; SF-295 CNS; SF-539 CNS; UACC-257 melanoma; M14 melanoma.
Holding throughout (experiment): NCI-60 one-dose screen, 48 h (100 = growth as untreated, 0 = no growth, -100 = all killed)
What all share (conditions): 10 µM

The panel holds about 83,000 compounds, 20% with a hit somewhere; the sample as a whole holds those more often.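 Note: values are percent growth. 100 is the growth of untreated cells, values between 100 and 0 indicate rising inhibition; between -100 and 0 indicates cell death.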 A number with no mark means an inactive call. Activity calls are given as the source filed them. Rule for the calls: active = growth percent below 10; inactive = the rest.

In the case of `O=C(N/N=c1/ccoc2cccnc12)N1CCN(c2ncccn2)CC1`, the growth with DU-145 prostate was 50.5%; in the test with K-562 leukemia, 9.99% (active); in the test with MALME-3M melanoma it was 55.5%; in the test on MDA-MB-231 breast it was 40%; in the test with RXF 393 renal, 66.8%; in the test with SF-268 CNS, 37.3%. In addition, the growth with SF-295 CNS was 15.9%; with SF-539 CNS it was 45.3%; with UACC-257 melanoma, 5.91% (active); in the test with M14 melanoma, 14.5%.

Turning to `COc1cc2c3c(cccc3c1)C(=O)N(CCN1CCCC1)C2=O`, the growth with DU-145 prostate is 15.1%; with K-562 leukemia, 4.01% (active); with MALME-3M melanoma, -21.7% (active); in the test with MDA-MB-231 breast, 29.1%; in the test with RXF 393 renal, 10.9%; in the test with SF-268 CNS, 28.2%. Besides, the growth in the test with SF-295 CNS is 40.2%; in the test on SF-539 CNS, 30.1%; with UACC-257 melanoma, -10.4% (active); in the test with M14 melanoma, 25.7%.

`Cc1cc(C(C)(C)CC(C)(C)C)ccc1OCCOCC[N+](C)(C)Cc1ccccc1`: the growth with DU-145 prostate is 22.4%; with K-562 leukemia it was -53.8% (active); in the test on MALME-3M melanoma it was -35.5% (active); with MDA-MB-231 breast, -67.7% (active); in the test with SF-268 CNS, -69.7% (active); in the test on SF-295 CNS it was -14.3% (active). Also, the growth is -82.6% (active) in the test on SF-539 CNS, 22.9% with UACC-257 melanoma and -83.2% (active) in the test on M14 melanoma.

With `CCOCC[P+](c1ccccc1)(c1ccccc1)c1ccccc1`, the growth is 59.8% in the test on DU-145 prostate; 20% in the test with K-562 leukemia; 61.1% in the test on MALME-3M melanoma; 63.5% with MDA-MB-231 breast; 79.2% in the test with RXF 393 renal; 61.9% in the test on SF-268 CNS. For the same compound, the growth with SF-295 CNS was 39%; in the test with SF-539 CNS, 56.2%; with UACC-257 melanoma, 14%; in the test with M14 melanoma it was 60.8%.

For `COc1ccc(CCc2nc3cc(-c4c(C)noc4C)ccc3n2CCN2CCOCC2)cc1`, the growth in the test on DU-145 prostate is 80.1%; with K-562 leukemia it was 13.7%; with MALME-3M melanoma, -37.4% (active); in the test on MDA-MB-231 breast, 81.7%; in the test on RXF 393 renal, 70.1%; with SF-268 CNS it was 50.4%. The growth in the test on SF-295 CNS is -35% (active); in the test on SF-539 CNS it was 90.4%; in the test with UACC-257 melanoma, 12.9%; in the test on M14 melanoma it was 20.6%.

As to `CCc1ccc(Nc2cc(C)nc3nc(C)nn23)cc1`, the growth in the test on DU-145 prostate is 29.5%; in the test on K-562 leukemia it was -24.3% (active); in the test on MALME-3M melanoma, -90.2% (active); with MDA-MB-231 breast it was -58.3% (active); with RXF 393 renal it was -66.5% (active); in the test on SF-268 CNS it was 37.8%. Besides, the growth was 33.1% with SF-295 CNS, 0.337% (active) in the test with SF-539 CNS, -84.8% (active) in the test with UACC-257 melanoma and -93.6% (active) in the test with M14 melanoma.

With `O=c1oc2c3ccc4cnccc4c3[nH]c2c2ccccc12`, the growth is 16.9% with DU-145 prostate; 21.1% in the test on K-562 leukemia; -80.8% (active) in the test with MALME-3M melanoma; 68.2% in the test with MDA-MB-231 breast; 23% in the test on SF-268 CNS; 75.6% in the test with SF-295 CNS. Further, the growth in the test on SF-539 CNS was -72.1% (active); in the test with UACC-257 melanoma it was 1.25% (active); with M14 melanoma, 67.3%.

As for `Cc1ccc(C)c(S(=O)(=O)NC2c3ccccc3Oc3ccccc32)c1`, the growth in the test with DU-145 prostate was 112%; in the test with K-562 leukemia, 90%; in the test with MALME-3M melanoma, 93.2%; with MDA-MB-231 breast, 95.2%; with RXF 393 renal, 91.3%; in the test with SF-268 CNS it was 95%. In addition, the growth in the test on SF-295 CNS is 98.1%; with SF-539 CNS, 97.3%; in the test with UACC-257 melanoma, 109%; in the test on M14 melanoma it was 101%.

Regarding `CCCc1c(CC)c(=N)c2ccccc2n1C`, the growth in the test with DU-145 prostate was 62%; in the test with K-562 leukemia, -3.78% (active); with MALME-3M melanoma it was -88.7% (active); in the test with MDA-MB-231 breast it was 43.1%; with RXF 393 renal, 8.09% (active); in the test on SF-268 CNS it was 79.5%. For the same compound, the growth is -51.9% (active) in the test on SF-295 CNS, 68.1% in the test with SF-539 CNS, -64.1% (active) in the test with UACC-257 melanoma and -61.6% (active) with M14 melanoma.

As for `CCC(CCNc1cc(OC)cc2cccnc12)CN1C(=O)c2ccccc2C1=O` (stereo not given), the growth was 118% in the test on DU-145 prostate; 101% in the test on K-562 leukemia; 132% in the test on MALME-3M melanoma; 96% with MDA-MB-231 breast; 117% with RXF 393 renal; 98.7% in the test on SF-268 CNS. For the same compound, the growth with SF-295 CNS is 106%; in the test on SF-539 CNS it was 106%; in the test with UACC-257 melanoma, 119%; with M14 melanoma, 117%.

For `COc1ccc(C(=O)c2sc3nc(-c4cccs4)ccc3c2N)cc1OC`, the growth with DU-145 prostate was 81%; in the test with K-562 leukemia, 13%; with MALME-3M melanoma, 58.9%; in the test with MDA-MB-231 breast it was 43.8%; in the test on RXF 393 renal it was 66.9%; in the test on SF-268 CNS, 62.8%. The growth in the test with SF-295 CNS was 51.3%; with SF-539 CNS, 54.6%; in the test on UACC-257 melanoma, 76.3%; in the test on M14 melanoma, 42.1%.

`Cc1nc2sccn2c1-c1csc(Nc2cccc(Cl)c2C)n1`: the growth in the test on DU-145 prostate is 78.7%; in the test on K-562 leukemia it was 16%; with MALME-3M melanoma, 58.9%; with MDA-MB-231 breast, 65.4%; with RXF 393 renal, 67.8%; in the test with SF-268 CNS it was 80.1%. For the same compound, the growth in the test on SF-295 CNS is 37.8%; with SF-539 CNS it was 63.8%; in the test on UACC-257 melanoma it was 34%; with M14 melanoma, 50.8%.

As to `O=c1[nH]c(=O)n(C2C[C@@H](O)[C@@H](CO)O2)cc1F` (stereo not given in full), the growth is 37% in the test on DU-145 prostate; 9.63% (active) in the test with K-562 leukemia; 52.7% in the test on MALME-3M melanoma; 62.1% with MDA-MB-231 breast; 24.1% in the test with SF-268 CNS; 8.65% (active) in the test on SF-295 CNS. The growth is 5.71% (active) with SF-539 CNS, 67.8% in the test with UACC-257 melanoma and -6.77% (active) in the test with M14 melanoma.

Turning to `COc1ccc(Cn2cc3c(c2-c2cc(OC)c(OC)c(OC)c2)CCc2cnoc2-3)cc1N`, the growth is 1.73% (active) with DU-145 prostate; 15% in the test with K-562 leukemia; 19.5% in the test with MDA-MB-231 breast; 35% with RXF 393 renal; 15.4% with SF-268 CNS; -16.9% (active) with SF-295 CNS. For the same compound, the results for the growth in the test with SF-539 CNS, in the test on UACC-257 melanoma and with M14 melanoma were 5.21% (active), 65.9% and 6.22% (active), respectively.

For the compound `Cc1ccc(S(=O)(=O)Oc2ccccc2-c2ccccc2)cc1`, the growth with DU-145 prostate is 34%; with K-562 leukemia it was 15.3%; in the test with MDA-MB-231 breast, 55.9%; in the test with RXF 393 renal it was 28.9%; in the test with SF-268 CNS it was 42.5%; in the test on SF-295 CNS, 8.37% (active). In addition, the results for the growth with SF-539 CNS, in the test on UACC-257 melanoma and in the test on M14 melanoma were 8.87% (active), 54.4% and 6.11% (active), respectively.
